The source of these data is PubChem BioAssay (NCI).

Some test systems named below: HCT-15 colon; HT29 colon; SNB-75 CNS; SNB-19 CNS; U251 CNS; PC-3 prostate; SK-MEL-5 melanoma; UACC-62 melanoma; LOX IMVI melanoma; SK-MEL-28 melanoma; SK-MEL-2 melanoma; EKVX NSCLC; SN12C renal; UO-31 renal; TK-10 renal; ACHN renal; CAKI-1 renal; A498 renal; CCRF-CEM leukemia; MOLT-4 leukemia.
Holding throughout (test): NCI-60 one-dose screen, 48 h (100 = growth as untreated, 0 = no growth, -100 = all killed)
Common to all, as to conditions: 10 µM unless noted

About 83,000 compounds went through this panel and 20% of them were active in at least one assay; those are over-represented in the sample as a whole.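 The test compound was applied at a single concentration to cells in 96-well plates for 48 hours, and percent growth was recorded.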 Values without a mark were called inactive. Activity calls are given as the source filed them. The calls were made as follows: active = growth percent below 10; inactive = the rest.

Regarding `O=C(/C=C/c1cc(Cl)ccc1Cl)Nc1ncc(Cc2ccc(Cl)cc2)s1`, the growth was 7.86% (active) with HCT-15 colon; -22.8% (active) in the test on HT29 colon; 0.161% (active) in the test on SNB-75 CNS; 19.1% in the test with SNB-19 CNS; 2.48% (active) in the test with U251 CNS; 27.3% with PC-3 prostate. Besides, the growth in the test on SK-MEL-5 melanoma was 5.45% (active); with UACC-62 melanoma, 29.1%; in the test with LOX IMVI melanoma, -37.3% (active); with SK-MEL-28 melanoma, 52.6%; in the test on SK-MEL-2 melanoma, 24.4%; in the test on EKVX NSCLC, 30.2%. Further, the growth is 9.91% (active) in the test with SN12C renal; 19.3% with UO-31 renal; 34.1% in the test with TK-10 renal; 3.59% (active) with ACHN renal; 2.37% (active) in the test with CAKI-1 renal; -32.8% (active) with A498 renal. The results for the growth with CCRF-CEM leukemia and in the test with MOLT-4 leukemia were 11.1% and 15.2%, respectively.
`O=C1C(N2CCN(c3ccccc3)CC2)=C(Cl)C(=O)c2ncccc21`: the growth is 20.3% in the test with HCT-15 colon; 106% in the test with HT29 colon; 83.7% in the test with SNB-75 CNS; 81.5% in the test on SNB-19 CNS; 79.5% in the test on U251 CNS; 71.9% in the test on PC-3 prostate. The growth with SK-MEL-5 melanoma is 95.1%; in the test on UACC-62 melanoma it was 61.8%; in the test on LOX IMVI melanoma, 10.4%; with SK-MEL-28 melanoma it was 83%; in the test with SK-MEL-2 melanoma, 97.1%; in the test on EKVX NSCLC, 101%. In addition, the growth with SN12C renal is 58.2%; in the test with UO-31 renal, 14.9%; in the test on TK-10 renal, 123%; with ACHN renal it was -3.31% (active); in the test with CAKI-1 renal it was 39.9%; in the test on A498 renal it was 104%. The results for the growth in the test with CCRF-CEM leukemia and in the test with MOLT-4 leukemia were 6.08% (active) and 9.67% (active), respectively.
Take `Cc1cccc(N2CCN(C3=C(Cl)C(=O)c4ncccc4C3=O)CC2)c1`: the growth in the test on HCT-15 colon is 24.8%; in the test with HT29 colon, 104%; in the test on SNB-75 CNS, 84.3%; in the test on SNB-19 CNS, 79.5%; in the test on U251 CNS, 85.2%; with PC-3 prostate it was 72.9%. Moreover, the growth with SK-MEL-5 melanoma is 95.2%; in the test on UACC-62 melanoma, 74.3%; in the test on LOX IMVI melanoma, 24.2%; in the test on SK-MEL-28 melanoma it was 92.1%; in the test on SK-MEL-2 melanoma, 99.9%; with EKVX NSCLC, 104%. The growth in the test on SN12C renal was 75.1%; with UO-31 renal it was 18.3%; in the test with TK-10 renal it was 117%; in the test with ACHN renal, -32.9% (active); with CAKI-1 renal, 52%; in the test with A498 renal, 103%. The growth in the test with CCRF-CEM leukemia was 4.71% (active); in the test on MOLT-4 leukemia, 9.85% (active).
For `Cc1[nH]c(C(=O)Nc2ccc(C(=O)NCC3CCNCC3)cc2OC(C)C)c(Cl)c1Cl`, the growth in the test on HCT-15 colon is 93.7%; in the test on HT29 colon, 40.6%; in the test with SNB-75 CNS, 44.8%; with SNB-19 CNS, 64.2%; in the test with U251 CNS, 8.95% (active); with PC-3 prostate, 61.6%. Besides, the growth with SK-MEL-5 melanoma is 95.9%; in the test on UACC-62 melanoma, 98.8%; in the test on LOX IMVI melanoma, 9.32% (active); in the test on SK-MEL-28 melanoma, 83.9%; with SK-MEL-2 melanoma it was 97.9%; in the test on EKVX NSCLC it was 82.8%. Besides, the growth with SN12C renal is 81.4%; with UO-31 renal, 88.6%; in the test on TK-10 renal, 90.2%; in the test with ACHN renal, 99.9%; in the test on CAKI-1 renal, 76.7%; in the test on A498 renal, 79.4%. The growth was 32.6% in the test on CCRF-CEM leukemia and 19.6% in the test on MOLT-4 leukemia.
With `CN1CCN(Cc2ccc(NC(=O)c3cncc(C#Cc4cnc5ccc(N6CCOCC6)nn45)c3)cc2C(F)(F)F)CC1`, the growth with HCT-15 colon was -53.9% (active); in the test on HT29 colon, -71.2% (active); with SNB-75 CNS, -46.3% (active); in the test on SNB-19 CNS, -20.3% (active); in the test on U251 CNS, -92.8% (active); in the test on PC-3 prostate, -7.08% (active). Further, the growth in the test with SK-MEL-5 melanoma is -95.9% (active); in the test with UACC-62 melanoma it was -62.2% (active); in the test with LOX IMVI melanoma, -93.8% (active); with SK-MEL-28 melanoma it was -76.4% (active); in the test with SK-MEL-2 melanoma, -88.3% (active); with EKVX NSCLC, -47.5% (active). The growth was -22.1% (active) in the test on SN12C renal; -81.2% (active) with UO-31 renal; -64.3% (active) in the test with TK-10 renal; -97.8% (active) in the test with ACHN renal; -50.3% (active) with CAKI-1 renal; -94.3% (active) in the test with A498 renal. Further, the values for the growth with CCRF-CEM leukemia and in the test with MOLT-4 leukemia were -2.39% (active) and 0.376% (active), respectively.
Regarding `COc1ccc(-c2cc(-c3ccc(N4CCOCC4)cc3)n3c(n2)nc2ccccc23)cc1OC`, the growth was 83.1% in the test on HCT-15 colon; 105% in the test on HT29 colon; 83.3% with SNB-75 CNS; 85.1% in the test with SNB-19 CNS; 86.1% with U251 CNS; 73% with PC-3 prostate. Moreover, the growth was 55.8% with SK-MEL-5 melanoma; 94.3% with UACC-62 melanoma; 78.4% with LOX IMVI melanoma; 94.4% in the test with SK-MEL-28 melanoma; 97.8% with SK-MEL-2 melanoma; 88.3% in the test on EKVX NSCLC. The growth in the test with SN12C renal is 78.6%; with UO-31 renal, 39.2%; with TK-10 renal, 98.8%; with ACHN renal, 93.6%; in the test on CAKI-1 renal, 50.6%; in the test with A498 renal, 63%. The growth in the test on CCRF-CEM leukemia is 63.7%; in the test with MOLT-4 leukemia, 51.4%.
Take `O=C1/C(=C/c2cc(F)cc(F)c2)Cc2cc3c(cc21)OCO3`: the growth in the test on HCT-15 colon was 27.2%; with HT29 colon, 22.1%; in the test on SNB-75 CNS it was 6.56% (active); in the test with SNB-19 CNS, 49.7%; with U251 CNS, 43.4%; in the test on PC-3 prostate, 25.3%. The growth in the test with SK-MEL-5 melanoma was 23.6%; in the test with UACC-62 melanoma it was 24.3%; with LOX IMVI melanoma, 38.5%; in the test with SK-MEL-28 melanoma it was 57.8%; in the test on SK-MEL-2 melanoma it was 44.3%; in the test with EKVX NSCLC it was 73.5%. Besides, the growth in the test on SN12C renal is 45.7%; in the test on UO-31 renal it was 41.3%; in the test on TK-10 renal it was 99.4%; in the test on ACHN renal it was 43.9%; in the test with CAKI-1 renal it was 29.1%; with A498 renal, 20.2%. Besides, the growth with CCRF-CEM leukemia is 56.1%; with MOLT-4 leukemia it was 43.3%.
